Gli-Sufu block: Gli-Sufu pathway antagonists, primary screen, luciferase luminescence, Sufu-KO-LIGHT cells, uHTS; inhibition, % at 5 µM; hit rate 0.74% among 340,000; Sufu-KO-LIGHT fibroblasts, Gli luciferase reporter luminescence;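 active means inhibition above about 55%, limit read from the data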
NCOA3 inh: SRC3 coactivator transcriptional activity inhibitors, primary screen, cell-based, luminescence; Nuclear receptor coactivator 3 (Homo sapiens), Q9Y6Q9; HEK293 GAL4-SRC3 luciferase reporter; inhibition, % at 3.6 µM; hit rate 0.17% among 360,000; AID 588352, 2011;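 active means inhibition above a per-campaign cutoff, the mean of all compounds plus 3 SD, cut at about 60% in these data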;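 further: higher means less SRC3-driven luciferase light from the GAL4 reporter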
NCOA1 inh: SRC1 coactivator transcriptional activity inhibitors, primary screen, cell-based, luminescence | hit rate 0.12% among 360,000 | inhibition, % at 3.6 µM | HEK293 GAL4-SRC1 luciferase reporter | Nuclear receptor coactivator 1 (Homo sapiens), Q15788;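 active means inhibition above the campaign mean plus 3 SD, with each screening campaign given its own cutoff, cut at about 60% in these data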
SRC2 inh: inhibition of GAL4-SRC2 driven luciferase reporter, primary screen, SRC2 inhibitor project, cell-based, luminescence; Nuclear receptor coactivator 2 (Homo sapiens), Q15596; HEK293 GAL4-SRC2 luciferase reporter; inhibition, % at 9 µM; hit rate 0.17% among 370,000; AID 651957, 2012;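 active means inhibition above the mean inhibition of all tested compounds plus 3 SD, set per campaign, cut at about 52% in these data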
Shn3 3UTR inh: reduction of Shn3 3'UTR firefly luciferase signal, primary screen, Schnurri-3 inhibitor project, cell-based, Clone20 osteoblasts, set 2; inhibition, % at 12.5 µM; Clone20 osteoblast Shn3 3'UTR firefly luciferase, 24 h; AID 588674, 2011; hit rate 0.52% among 360,000;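 active means mean inhibition of at least 75% with every replicate also reaching 75%; inconclusive means mean inhibition at least 75% but some replicate below; inactive means mean inhibition below 75%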
NR5A2 inv ag: LRH-1 (NR5A2) inverse agonists, primary screen, cell-based, luminescence, HEK293T, StAR-luciferase reporter; inhibition, % at 3.6 µM; hit rate 0.13% among 360,000; LRH-1 transfected, 24 h; Nuclear receptor subfamily 5 group A member 2 (Homo sapiens), O00482; AID 602396, 2012;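 active means inhibition above the mean inhibition of all tested compounds plus 3 SD, cut at about 73% in these data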
Each line names hits and unclear results; the compound was inactive in the other large screens; ! = not confirmed by another sample. Rows were chosen to be rich in hits. Some 1.1% of all compounds tested hit in one or more screens of this group.

COc1ccccc1CNC(=O)N1CCN(Cc2nc3ccccc3c(=O)[nH]2)CC1	none (no result: Gli-Sufu block, NCOA3 inh, NCOA1 inh, Shn3 3UTR inh, NR5A2 inv ag)
N#C/C(C(=O)N1CCOCC1)=c1/s/c(=C\c2ccccn2)c(=O)n1-c1ccccc1	none
OC[C@H]1O[C@@H](n2cnc3c(NCc4ccco4)ncnc32)[C@H](O)[C@@H]1O	none
O=S(=O)(c1ccc(Br)cc1)N1CCN(c2cc(-c3ccccc3)nc3ncnn23)CC1	none (no result: SRC2 inh)
Cc1ccccc1CNC(=O)C1CCC(CNS(=O)(=O)c2cccc3cccnc23)CC1 (stereo unspecified)	none (no result: Gli-Sufu block, NCOA3 inh, NCOA1 inh, Shn3 3UTR inh, NR5A2 inv ag)
COc1ccc(C(=O)C(CN2CCOCC2)c2ccccc2)cc1 (stereo unspecified)	SRC2 inh 55, Shn3 3UTR inh 89
O=C(NCc1ccccc1Cl)C1CCC(CNS(=O)(=O)c2cccc3cccnc23)CC1 (stereo unspecified)	none (no result: Gli-Sufu block, NCOA3 inh, NCOA1 inh, Shn3 3UTR inh, NR5A2 inv ag)
O=C(O)C1(Nc2ccccc2)CCCC1	none
Cc1ccc2c(c1)C1CS(=O)(=O)N(CCc3ccccc3)C(=O)N1C2 (stereo unspecified)	none (no result: Gli-Sufu block, NCOA3 inh, NCOA1 inh, Shn3 3UTR inh, NR5A2 inv ag)
COc1ccc2cc(CNCCOCCOCCNCc3ccc4cc(OC)ccc4c3)ccc2c1	Shn3 3UTR inh 96
NC(=S)NN=Cc1nccc2c(C(F)(F)F)cccc12	NCOA3 inh 91, NCOA1 inh 87, NR5A2 inv ag 93 (no result: Gli-Sufu block)
CN=c1scc(-c2ccccc2F)n1/N=C/c1ccc(O)c(O)c1O	Shn3 3UTR inh 88
COC[C@H]1CCCN1c1cccc2c1S(=O)(=O)N(C1CC1)CCCO2	none (no result: Gli-Sufu block, NCOA3 inh, NCOA1 inh, Shn3 3UTR inh, NR5A2 inv ag)
CCN=c1scc(-c2ccc(F)cc2)n1/N=C/c1ccccn1	none
CN=C1SC(CC(=O)Nc2ccc(F)cc2F)C(=O)N1/N=C/c1ccc(OC(F)F)c(OC)c1 (stereo unspecified)	Shn3 3UTR inh 83
CCCCOc1ccc(C(=O)C(CN2CCOCC2)c2ccccc2)cc1 (stereo unspecified)	none
CCCCC(=O)N1CCN(C(=O)c2ccc3c(c2)nc(C)n3C2CCCC2)CC1	none (no result: Gli-Sufu block, NCOA3 inh, NCOA1 inh, Shn3 3UTR inh, NR5A2 inv ag)
COc1cc(/C=N/NC(=O)c2cc(C3CC3)[nH]n2)cc(OC)c1OC	none
COc1ccc(CN2C(=O)CCCC2(C)c2nnnn2-c2ccc3c(c2)OCCO3)cc1 (stereo unspecified)	none (no result: Gli-Sufu block, NCOA3 inh, NCOA1 inh, Shn3 3UTR inh, NR5A2 inv ag)
Cc1cc(C(=O)COC(=O)c2ccccc2Br)c(C)n1CC1CCCO1 (stereo unspecified)	Gli-Sufu block 76, NCOA3 inh 84, NCOA1 inh 82, SRC2 inh 82, Shn3 3UTR inh inconclusive, NR5A2 inv ag 82
CC(C)N=c1scc(-c2cccs2)n1/N=C/c1ccc(O)c(O)c1O	Shn3 3UTR inh 88
CCOc1ccc2[nH]c3c(N4CCc5ccccc5C4)ncnc3c2c1	none
CS(=O)(=O)c1ccc(C(=O)OCC(=O)Nc2cccnc2Cl)cc1[N+](=O)[O-]	Shn3 3UTR inh 94 (no result: SRC2 inh)
Cc1cc(C(=O)COC(=O)c2ccccc2O)c(C)n1CC1CCCO1 (stereo unspecified)	Gli-Sufu block 58, NCOA3 inh 88, NCOA1 inh 90, SRC2 inh 89, NR5A2 inv ag 91
Cc1nn(CCC(=O)NNC(=O)Nc2ccc(Cl)cc2)c(C)c1[N+](=O)[O-]	none (no result: Gli-Sufu block, NCOA3 inh, NCOA1 inh, Shn3 3UTR inh, NR5A2 inv ag)
CCN(CC)c1ccc(/C=N/NC(=O)c2cccc(S(=O)(=O)Nc3ccccc3OC)c2)c(O)c1	Gli-Sufu block 84, NCOA3 inh 81, NCOA1 inh 73
CC(CCc1ccccc1)NC(=O)COC(=O)c1ccc([N+](=O)[O-])cc1 (stereo unspecified)	none
COc1ccc(S(=O)(=O)N2CCN(c3cc(-c4ccccc4)nc4ncnn34)CC2)cc1	Shn3 3UTR inh 87
CCN1CCN(Cc2ccc(NC(=O)c3cc(NC(=O)c4cc5cccc(OC)c5o4)cc(OC)c3)cc2C(F)(F)F)CC1	Shn3 3UTR inh 99
CCN(CC)Cc1c(O)ccc2c1O/C(=C\C=C\c1ccccc1)C2=O	Shn3 3UTR inh 95
CCn1c(C)cc(C(=O)COC(=O)c2ccccc2[N+](=O)[O-])c1C	Gli-Sufu block 87, NCOA3 inh 93, NCOA1 inh 93, Shn3 3UTR inh 94, NR5A2 inv ag 95 (no result: SRC2 inh)
COC(=O)[C@]1(C)CN(C(=O)OC(C)(C)C)C2=C1C(=O)C[C@@](C)(C(=O)OC(C)(C)C)C2	none (no result: Gli-Sufu block, NCOA3 inh, NCOA1 inh, Shn3 3UTR inh, NR5A2 inv ag)
O=C(NCc1cccs1)c1nc2c(nnn2Cc2ccccc2Cl)c(=O)[nH]1	NCOA3 inh 90, SRC2 inh 56, NR5A2 inv ag 101
CCOC(=O)C1(Cc2ccc(Cl)cc2)CCN(C(C)Cc2ccc(O)c(OC)c2)CC1 (stereo unspecified)	Gli-Sufu block 72, Shn3 3UTR inh 92
CC(=O)Nc1nc2ncccn2c1-c1ccc(F)c(F)c1	none (no result: Gli-Sufu block, NCOA3 inh, NCOA1 inh, Shn3 3UTR inh, NR5A2 inv ag)
COc1ccc(-c2cc(N3CCCC3)n3ncnc3n2)cc1	none
CCc1c(C)nc2ncnn2c1NCCc1ccccc1	none
C#CCN(C[C@@H]1[C@@H](OC(=O)NCC2CCCCC2)[C@@H](OC(=O)NCC2CCCCC2)Cn2c(=O)ccc(=O)n21)S(=O)(=O)c1ccc(C)cc1	Shn3 3UTR inh 99 (no result: Gli-Sufu block)
O=C(O)C1(Nc2ccccc2Cl)CCCC1	Shn3 3UTR inh 93
COc1cc(C(=O)N/N=C/c2ccc(OC(=O)c3ccccc3Cl)c(OC)c2)ccc1O	none (no result: SRC2 inh)
O=c1c2ccccc2oc2cc(C#CC3(O)CCCCC3)ccc12	NCOA3 inh 62, NCOA1 inh 65
CCOc1ccc(C(=O)CSCCC(=O)O)cc1	SRC2 inh 55
CC(C)C(Cl)=NOC(=O)Nc1ccc(S(N)(=O)=O)cc1	Shn3 3UTR inh 95
Cc1cc(C)n(C(=O)c2cccc([N+](=O)[O-])c2C)n1	none
CN=c1scc(-c2ccccc2F)n1/N=C/c1ccc[nH]1	Gli-Sufu block 86, NCOA3 inh 92, NCOA1 inh 92, SRC2 inh 91, NR5A2 inv ag 91
COC(=O)[C@]12C[C@H](CC(=O)NCC34CC5CC(CC(C5)C3)C4)C(=O)N(Cc3ccco3)C1=C[C@H](C(C)(C)C)O[C@@H]2C	none (no result: Gli-Sufu block, NCOA3 inh, NCOA1 inh, Shn3 3UTR inh, NR5A2 inv ag)
COC(=O)c1ccc(COc2cccc3c2OC(C)(C)C3)cc1	none
CCOC(=O)C(C(=O)OCC)c1cc(Br)c2noc3c2c1C(=O)c1ccccc1-3	Shn3 3UTR inh 99
CCCCCCCCCCCCCCCC[N+](C)(C)CCl	Gli-Sufu block 58
CCCOc1ccc(C(=O)C(CN2CCCC2)c2ccccc2)cc1 (stereo unspecified)	Shn3 3UTR inh 95

Bioassay records: PubChem BioAssay, several laboratories
